Source: PubChem BioAssay AID1851 (National Center for Advancing Translational Sciences (NCATS), 2009)
Screen size: about 16,000 compounds; about 5,100 (32%) were called active. Roughly 25% stayed inconclusive and do not appear here. Calls follow the shape of the dose curve; as a rule, active = well fitted curve in the direction sought with a large enough effect; inconclusive = small, poorly fitted or top-dose-only effect, or effect the other way; inactive = no such curve, though single readings can be large or run the other way. This is one part of the list.

These molecules were tested against Cytochrome P450 3A4 (Homo sapiens) (UniProt P08684) (assay: Cytochrome panel assay with activity outcomes). Conditions: recombinant CYP, pro-luciferin dealkylation, luminescence, p450-cyp3a4; series mostly up to 57.1 µM.
Sequence of Cytochrome P450 3A4 (Homo sapiens) (P08684 whole entry, looked up): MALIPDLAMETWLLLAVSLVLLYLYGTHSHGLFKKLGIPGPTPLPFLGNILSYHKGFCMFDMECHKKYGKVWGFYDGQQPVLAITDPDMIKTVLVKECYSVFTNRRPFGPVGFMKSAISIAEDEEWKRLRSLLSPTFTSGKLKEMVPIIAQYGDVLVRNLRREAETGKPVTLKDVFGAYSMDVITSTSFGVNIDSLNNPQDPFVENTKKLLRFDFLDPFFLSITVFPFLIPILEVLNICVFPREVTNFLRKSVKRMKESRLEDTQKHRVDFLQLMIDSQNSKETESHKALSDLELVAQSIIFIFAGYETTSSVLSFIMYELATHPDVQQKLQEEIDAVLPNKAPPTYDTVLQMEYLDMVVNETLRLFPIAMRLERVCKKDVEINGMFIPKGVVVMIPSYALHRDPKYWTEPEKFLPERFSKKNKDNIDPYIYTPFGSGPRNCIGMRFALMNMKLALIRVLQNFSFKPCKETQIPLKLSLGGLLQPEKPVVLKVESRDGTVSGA
% is scaled to controls: 0 for no effect and ±100 for the full control effect.

Row | SMILES | activity, negative = inhibition | AC50
1 | COc1ccc(O)c(/C=N/NC(=O)CSc2nnc(C)n2-c2ccccc2)c1 | – | 7.94 µM (active)
2 | O=C(CCc1ccc(S(=O)(=O)NC2CCCCC2)cc1)N(Cc1ccccc1)Cc1ccccc1 | – | 3.16 µM (active)
3 | COc1ccc(CCN(C)CCC(=O)Nc2c(C)cc(C)cc2C)cc1OC | – | 7.94 µM (active)
4 | O=C(O)[C@@H](S)[C@H](S)C(=O)O | -14.7% [at 11.4 µM] (inactive) | –
5 | Nc1nc(SCC(=O)O)[nH]c(=O)c1N | -4.46% [at 11.4 µM] (inactive) | –
6 | CN(C)S(=O)(=O)c1ccc(C(=O)Nc2ccc(CN3CCCC3)cc2)cc1 | – | inactive
7 | O=C(CCN1C(=O)C2C3C=CC(C3)C2C1=O)Nc1c(F)cccc1F (stereo unspecified) | – | 3.98 µM (active)
8 | COc1ccc(CNC(=O)c2csc(Cc3ccc(OC)cc3)n2)cc1 | – | 3.16 µM (active)
9 | N#Cc1cccc(-c2cncnc2NCc2cccnc2)c1 | – | 1.26 µM (active)
10 | COc1ccc(Oc2ncc3nc(C)c(=O)n(C)c3n2)cc1 | – | 25.1 µM (active)
11 | COC(=O)CNC(=O)CN1C(=O)N(c2ccccc2)C(N(O)C(=O)Nc2ccccc2)C1(C)C (stereo unspecified) | – | inactive
12 | COCC(=O)N1CCC2(CCCN(C(=O)Nc3cccc(C#N)c3)C2)CC1 | – | inactive
13 | O=C(O)c1ccccc1-c1ccccc1C(=O)Nc1ccc2c(c1)Cc1ccccc1-2 | -22.9% [at 11.4 µM] (inactive) | –
14 | CC(=O)OC[C@@H]1O[C@H](CCO/N=C(\C)CCC(=O)OC[C@@H]2O[C@H](C#Cc3ccccc3)C=C[C@@H]2Oc2ccc(C)cc2)C=C[C@@H]1OC(C)=O | – | 3.16 µM (active)
15 | COc1ccc2c(c1)c(CC(=O)OCC(=O)O)c(C)n2C(=O)c1ccc(Cl)cc1 | -11.9% [at 25.6 µM] (inactive) | –
16 | CC(C)=CCC/C(C)=C/CO/N=C1/C[C@@H](O)[C@@H](O)[C@@H]2[C@@H]3C(=O)N(Cc4ccccc4)C(=O)[C@H]3CC[C@@H]12 | -7.78% [at 11.4 µM] (inactive) | –
17 | COc1cc2c3cc1Oc1cc(ccc1O)C[C@@H]1c4c(cc(OC)c(O)c4Oc4ccc(cc4)C[C@H]3[N+](C)(C)CC2)CC[N+]1(C)C | 0.655% [at 11.4 µM] (inactive) | –
18 | O=C1Nc2ccc([N+](=O)[O-])cc2C1(O)N1CCCCCC1 (stereo unspecified) | – | 3.55 µM (active)
19 | CCCN(CCC)CCNC(=O)C1CCCN(S(=O)(=O)c2ccc3c(c2)oc(=O)n3C)C1 (stereo unspecified) | – | inactive
20 | CC(C)CN1CCCC2(CCN(C(=O)c3cnccn3)CC2)C1 | – | 25.1 µM (active)
21 | O=C(CNS(=O)(=O)c1ccc(Br)s1)N1CCC(N2CCCCC2)CC1 | – | inactive
22 | COc1ccc(-c2noc(N(C)CC(=O)Nc3cccc(C(F)(F)F)c3)n2)cc1 | – | 12.6 µM (active)
23 | O=C(/C=C/c1ccccc1)NC(NC(=S)Nc1ccc(Cl)cc1)C(Cl)(Cl)Cl (stereo unspecified) | – | 4.47 µM (active)
24 | COc1cccc(-c2ccc3ncnc(NCc4ccc(OC)cc4OC)c3c2)c1 | – | 2.51 µM (active)

Row | SMILES | activity, negative = inhibition | AC50
25 | NC(=O)c1ccc(-c2ncc(-c3ccccc3)o2)cc1 | – | inactive
26 | CCOC(=O)CCN1C(=O)[C@H]2[C@@H]3[C@H](O)C=CC(=O)[C@H]3CC[C@H]2C1=O | -11.5% [at 11.4 µM] (inactive) | –
27 | O=C(O)[C@@H](O)[C@@H](O)[C@@H](O)[C@@H](O)c1nc2ccccc2s1 | -23.6% [at 11.4 µM] (inactive) | –
28 | COc1ccc(C(=O)N2CCC3(CCCN(C(=O)Nc4cccc(C#N)c4)C3)CC2)cc1 | – | 6.31 µM (active)
29 | Oc1cc(O)c2c(c1)O[C@H](c1ccc(O)c(O)c1)[C@H](O)C2 | – | inactive
30 | Fc1ccc(Nc2ccnc(-c3ccc4c(c3)OCO4)n2)cc1 | – | 2 µM (active)
31 | CCC/C=C(\CCC)C(NC(=O)c1ccc(C(F)(F)F)cc1)c1ccccc1 (stereo unspecified) | – | 15.8 µM (active)
32 | Cc1nonc1NC(=O)N1CCCC1 | – | inactive
33 | Cc1cc(NC(=O)c2nn(C)c(C)c2[N+](=O)[O-])no1 | – | inactive
34 | COc1ccc(-n2nnnc2-c2cn(C)nc2C(F)(F)F)cc1 | – | inactive
35 | Cc1cc(C)cc(-n2c(O)c(C=NC3CCS(=O)(=O)C3)c3ccccc3c2=O)c1 (stereo unspecified) | – | 10 µM (active)
36 | CCCCN(c1ccccc1)c1ncnc2c1cnn2C | -28% [at 11.4 µM] (inactive) | –
37 | C/C(CC(=O)NCCCN1CCOCC1)=N\NC(=O)COc1ccc(Cl)cc1 | – | 15.8 µM (active)
38 | CCOc1ccccc1NC(=O)C1Cc2ccccc2CN1S(C)(=O)=O (stereo unspecified) | -25.2% [at 11.4 µM] (inactive) | –
39 | CCCCN(C)C(=O)c1coc(=O)c2ccccc12 | – | inactive
40 | CC[N+](C)(CC)CCN1C(=O)c2ccccc2S1(=O)=O | 6.19% [at 11.4 µM] (inactive) | –
41 | Cc1ccccc1-c1cncnc1Nc1ccc(F)cc1 | – | 0.2 µM (active)
42 | COc1cccc(-c2cncnc2-n2ccnc2)c1 | – | 0.316 µM (active)
43 | COc1ccc(NC(C)=O)cc1NC(=O)CN1CCN(C2c3ccccc3-c3ccccc32)CC1 | – | 10 µM (active)
44 | O=C(Nc1ccccc1C(=O)Nc1ccc2c(c1)OCO2)c1ccco1 | – | 1.26 µM (active)
45 | O=[N+]([O-])c1cccc(-c2nc(-c3cccs3)c(-c3cccs3)[nH]2)c1 | – | 12.6 µM (active)
46 | O=S(=O)(c1ccccc1)N1CCC2(CCCN(Cc3nccs3)C2)CC1 | – | 3.16 µM (active)
47 | COc1ncc2nc(-c3cn(C)c4ccccc34)c(=O)n(C)c2n1 | – | 5.01 µM (active)
48 | CCCC[S@@](=N)(=O)CC[C@@H](N)C(=O)O | – | inactive

Row | SMILES | activity, negative = inhibition | AC50
49 | C=CCNC(=S)N1CCN(c2ncc3c(=O)c(C(=O)O)cn(CC)c3n2)CC1 | – | inactive
50 | CCC/C=C(\CCC)C(NC(=O)c1ccc(C(=O)OC)cc1)c1ccc(C(=O)OC)cc1 (stereo unspecified) | – | 15.8 µM (active)
51 | COc1ccc(C(=O)Nc2ccc(Cl)cc2C(=O)NCCN2CCOCC2)cc1 | – | 14.1 µM (active)
52 | O=C(Nc1cccc(F)c1)N1CCCC2(CCN(C(=O)c3cc(C(F)(F)F)cc(C(F)(F)F)c3)CC2)C1 | – | 12.6 µM (active)
53 | CCOc1c(OC(C)=O)ccc(/C=C/c2ccc3cccc(OC(C)=O)c3n2)c1[N+](=O)[O-] | – | 10 µM (active)
54 | Cc1onc(-c2c(F)cccc2Cl)c1C(=O)N[C@H]1C(=O)N2[C@H]1SC(C)(C)[C@H]2C(=O)O | – | inactive
55 | Cc1cccc(NC(=O)CSc2nc3ccccc3c3nc(CCc4c(C)n[nH]c4C)nn23)c1 | – | 3.55 µM (active)
56 | Cc1cccc(C)c1NC(=O)[C@H](C)N | – | inactive
57 | CCOC(=O)c1ccc(OC(=O)CCCCCN=C(N)N)cc1 | – | inactive
58 | Cc1ccc(-c2cc(-c3nnc(SCC(=O)NC(C)C(C)C)n3N)c3ccccc3n2)cc1 (stereo unspecified) | – | 14.1 µM (active)
59 | COc1cccc(N2C(=O)C(CC(=O)Nc3ccccc3)N(C3CCCCC3)C2=O)c1 (stereo unspecified) | – | 5.01 µM (active)
60 | O=C(O)[C@H](Cc1c[nH]c2ccccc12)N1C(=O)c2ccccc2C1=O | -3.21% [at 11.4 µM] (inactive) | –
61 | OC[C@@H]1O[C@@H](O)[C@H](N=Cc2ccc3c(c2)OCO3)[C@@H](O)[C@@H]1O | -4.87% [at 11.4 µM] (inactive) | –
62 | C/C(CCN1CCc2nc(-c3ccccc3)c(-c3ccccc3)cc2C1)=N\OC[C@@H](O)COCc1ccco1 | – | 3.16 µM (active)
63 | Cc1cccc(NC(=O)CSc2nc(-c3ccccc3)c(C#N)c(=O)[nH]2)c1C | 4.48% [at 0.457 µM] (inactive) | –
64 | Clc1ccc2c(NCCNC3CCCCC3)ccnc2c1 | -5.83% [at 11.4 µM] (inactive) | –
65 | NCCCNCCCCNCCCN | – | inactive
66 | Cc1ccc(CNC(=O)C2CC(c3ccccc3[N+](=O)[O-])=NO2)o1 (stereo unspecified) | – | inactive
67 | Cc1ccc(NC(=S)Nc2nc(CC(=O)Nc3ccccc3)cs2)cc1 | – | 6.31 µM (active)
68 | O=c1[nH]ncc2c3ccccc3n(Cc3ccccc3)c12 | – | inactive
69 | COC(=O)c1ccccc1OCC(=O)N1CCN(c2ccc(OC)cc2)CC1 | -29.6% [at 11.4 µM] (inactive) | –
70 | O=C(Cc1ccc(Br)cc1)Nc1ccccc1Sc1ccccc1 | – | 6.31 µM (active)
71 | CC(=O)NCCNc1cc(-c2ccccc2C(F)(F)F)ncn1 | – | inactive
72 | COc1ccc(NC(=O)N2CC3(CCN(C(=O)c4cnccn4)CC3)C2)cc1 | – | inactive

Row | SMILES | activity, negative = inhibition | AC50
73 | CS[C@@H](CC(=O)O)C(=O)O | -17% [at 11.4 µM] (inactive) | –
74 | COC(=O)c1sccc1NC(=O)CSc1cc(Cl)ccc1Cl | – | 22.4 µM (active)
75 | N[C@@H](C(=O)O)[C@H](CC(=O)O)c1ccc(Cl)cc1 | – | inactive
76 | Cc1occc1C(=O)NNC(=O)Cc1ccccc1 | – | inactive
77 | C#CCSc1n[nH]c(-c2ccco2)n1 | -10.2% [at 11.4 µM] (inactive) | –
78 | COC(=O)Nc1ccc2[nH]cc(CCNC(C)=O)c2c1 | – | inactive
79 | O=C(Cc1ccccc1)NC(NC(=S)Nc1cc(Cl)ccc1Cl)C(Cl)(Cl)Cl (stereo unspecified) | – | 4.47 µM (active)
80 | COCc1nnc(NC(=O)CSc2ccc(C)cc2)s1 | -22.6% [at 11.4 µM] (inactive) | –
81 | O=C(O)c1cc(=O)cc(C(=O)O)[nH]1 | – | inactive
82 | COc1ccc(-n2c(=O)c(-c3cccs3)nc3cnc(Oc4ccccc4)nc32)cc1 | – | inactive
83 | Cc1ccc2c(c1)[C@@H]1CN(C)CC[C@@H]1N2S(=O)(=O)c1ccc(F)cc1 | – | 2 µM (active)
84 | CO[C@@H]1COC(=O)[C@H]2CCCN2C(=O)C/C=C\[C@@H](C)[C@H](OC)COC(=O)[C@H]2CCCN2C(=O)C/C=C\[C@H]1C | -3.39% [at 11.4 µM] (inactive) | –
85 | CCn1cc(C(=O)O)c(=O)c2cnc(N3CCNCC3)nc21 | – | inactive
86 | COc1ccc(Cl)cc1NC(=O)C12CCC(C)(C(=O)O1)C2(C)C (stereo unspecified) | – | 15.8 µM (active)
87 | O=C(CSc1nc2ccccc2s1)NNC(=S)Nc1ccc(Br)cc1 | – | 2.51 µM (active)
88 | CS(=O)(=O)Nc1cccc(-c2cncnc2NCc2ccccc2)c1 | – | 0.631 µM (active)
89 | C=CCN1C(=NC(=O)CC)SC2CS(=O)(=O)CC21 (stereo unspecified) | – | inactive
90 | C[N+]1(CCCC[N+]2(C)CCCCCCC2)CCCCCCC1 | 6.39% [at 11.4 µM] (inactive) | –
91 | Cc1sc(NC(=O)C2CCCCC2C(=O)O)c(C(N)=O)c1C (stereo unspecified) | 14.4% [at 2.29 µM] (inactive) | –
92 | Oc1ccc(Cl)cc1C=Nc1cnc2ccccc2c1 | -12.5% [at 11.4 µM] (inactive) | –
93 | Oc1cc2c(cc1O)CN(C(=S)NCCc1ccc(Cl)cc1)CCC2 | – | 3.16 µM (active)
94 | CC1=C/C(=C(/c2ccc(O)c(C)c2)c2ccccc2C(=O)O)C=CC1=O | – | 1.58 µM (active)
95 | COc1ccc2cc(CCNC(=O)C3CC3)c(=O)[nH]c2c1 | – | inactive
96 | CN1CCN(CCc2ccc(Cl)c(Cl)c2)CC1 | – | inactive
